The whole screen tested about 39,000 compounds, of which about 3,300 (8.5%) were called active. The list comes from a sample in which actives are over-represented; it also holds similar structures and randomly drawn compounds.

The test system of the test is HepG2. Nature of the test: cytotoxicity call (relative viability < 0.9). To be noted: 10 µM.
With `Cc1cccc(NC(=O)Nc2ccc3c(c2)C(=O)N(C)[C@H]2CC[C@H](CC(=O)NCc4ccccc4Cl)O[C@H]2CO3)c1`, the cytotoxicity call was “inactive”. In the case of `Cc1ccc(S(=O)(=O)Nc2ccc3c(c2)C(=O)N([C@@H](C)CO)C[C@@H](C)[C@@H](CN(C)C(=O)Nc2ccccc2)OCCCC[C@@H](C)O3)cc1` it was “inactive”; in that of `COCCNC(=O)C[C@H]1CC[C@H]2[C@H](COc3ccc(NC(=O)Nc4cccc(F)c4)cc3C(=O)N2C)O1`, “inactive”; in that of `CN(C)CN1C(=O)c2ccccc2C1=O`, “inactive”. Under `CCOc1ccc([C@@H](C)N)cc1OCC` stands “inactive”; under `C[C@@H]1CCCCO[C@@H](CN(C)C(=O)Nc2ccc3c(c2)OCO3)[C@@H](C)CN([C@H](C)CO)C(=O)c2cc(NC(=O)Nc3ccccc3)ccc2O1`, “inactive”. In the case of `Cc1ccc(S(=O)(=O)N(C)C[C@H]2OCCCC[C@@H](C)Oc3ccc(NC(=O)Nc4c(C)noc4C)cc3C(=O)N([C@H](C)CO)C[C@H]2C)cc1` it was “inactive”. Consider `CC(C)Cc1ccc(CN2CC[C@@H](N)C2)cc1`, for which the cytotoxicity call was “inactive”.

On to `Cc1cccn2c(=O)c(-c3nn[nH]n3)cnc12`, for which the cytotoxicity call was “inactive”. As for `CCC(=O)c1ccc(O)cc1`, the cytotoxicity call was “inactive”. Under `C[C@@H]1CCCCO[C@@H](CN(C)S(=O)(=O)c2cccs2)[C@@H](C)CN([C@H](C)CO)C(=O)c2cc(NC(=O)Nc3cccc4ccccc34)ccc2O1` stands “inactive”; under `C[C@@H]1CN([C@@H](C)CO)C(=O)c2cccc(NS(=O)(=O)c3ccc(Cl)cc3)c2O[C@@H]1CN(C)Cc1ccc(C(=O)Nc2ccccc2N)cc1`, “active”; under `COc1ccc(CN(C)C[C@H]2OCCCC[C@H](C)Oc3ccc(NC(=O)NC4CCCCC4)cc3C(=O)N([C@H](C)CO)C[C@H]2C)cc1`, “inactive”. In the case of `O=S(=O)(NCCCN(C/C=C/c1ccc(F)cc1)C/C=C/c1ccc(F)cc1)c1cccc2cnccc12` it was “inactive”. Under `C[C@H](CO)N1C[C@H](C)[C@H](CN(C)S(C)(=O)=O)Oc2ccc(NC(=O)Cn3cnnn3)cc2CC1=O` stands “inactive”; under `C#CC1(OC(C)=O)CCC2C3CCC4=CC(=O)CCC4C3CCC21C` (configuration not stated), “inactive”. Consider `C[C@H](CO)N1C[C@H](C)[C@H](CN(C)C(=O)Nc2ccc(F)cc2)Oc2c(NS(=O)(=O)c3cn(C)cn3)cccc2C1=O`, for which the cytotoxicity call was “inactive”. As for `O=[N+]([O-])c1ccc(Oc2ccc(-c3ccccc3)cc2)cc1`, the cytotoxicity call is “active”. In the case of `C[C@@H]1CN([C@@H](C)CO)C(=O)c2cc(C3=CCCC3)cnc2O[C@@H]1CN(C)C(=O)Nc1ccc(C(F)(F)F)cc1` it was “inactive”. Under `Cc1ccccc1S(=O)(=O)N1C[C@@H](O)COC[C@@H]2O[C@H](CC(=O)N3CCC(Cc4ccccc4)CC3)CC[C@H]21` stands “inactive”; under `C[C@@H]1CCCCO[C@H](CN(C)Cc2ccc3c(c2)OCO3)[C@@H](C)CN([C@@H](C)CO)C(=O)c2cc(NS(=O)(=O)c3ccc(F)cc3)ccc2O1`, “active”.

With `C[C@@H]1CN([C@@H](C)CO)C(=O)c2cc(NC(=O)CCC(F)(F)F)ccc2O[C@@H](C)CCCCO[C@H]1CN(C)Cc1ccc(Cl)c(Cl)c1`, the cytotoxicity call was “inactive”. Under `C[C@H](CO)N1C[C@H](C)[C@@H](CN(C)Cc2ccc(-c3ccccc3)cc2)Oc2ccc(NS(=O)(=O)c3ccccc3)cc2CC1=O` stands “inactive”; under `COc1ccc(NC(=O)N(C)C[C@H]2OCCCC[C@@H](C)Oc3ccc(NC(=O)Nc4c(C)noc4C)cc3C(=O)N([C@H](C)CO)C[C@@H]2C)cc1`, “inactive”; under `COCC(=O)Nc1ccc2c(c1)C(=O)N(C)[C@@H]1CC[C@H](CC(=O)N3CCc4ccccc4C3)O[C@@H]1CO2`, “inactive”. Under `CO[C@H]1CN(C)C(=O)c2cc(NC(=O)C3CC3)ccc2OC[C@H](C)N(C(=O)CN2CCOCC2)C[C@@H]1C` stands “inactive”; under `C[C@@H]1CN([C@H](C)CO)C(=O)c2cc(NS(=O)(=O)c3cccs3)ccc2O[C@H]1CN(C)S(C)(=O)=O`, “inactive”; under `C[C@H](CO)N1C[C@H](C)[C@H](CN(C)Cc2ccccc2)OCCCC[C@H](C)Oc2ccc(NS(=O)(=O)c3ccccc3)cc2C1=O`, “inactive”. In the case of `C[C@H]1CN([C@@H](C)CO)C(=O)c2cccc(NC(=O)Nc3ccc(C(F)(F)F)cc3)c2O[C@@H]1CN(C)C(=O)Nc1ccccc1` it was “active”; in that of `COc1ccc(CN(C)C[C@H]2Oc3ccc(NC(=O)Cn4cnnn4)cc3CC(=O)N([C@H](C)CO)C[C@@H]2C)cc1`, “inactive”. Consider `C[C@H]1CN([C@@H](C)CO)C(=O)Cc2cc(NS(=O)(=O)c3ccccc3)ccc2O[C@H]1CN(C)S(=O)(=O)c1cn(C)cn1`, for which the cytotoxicity call is “inactive”. With `O=c1ccn(C2OC(CO)C(O)C2O)c(=O)[nH]1` (configuration not stated), the cytotoxicity call is “inactive”. Under `COc1ccc(CN(C)C[C@@H]2Oc3ccc(NC(=O)Nc4cccc5ccccc45)cc3CC(=O)N([C@H](C)CO)C[C@@H]2C)cc1` stands “inactive”. For `C[C@H](CO)N1C[C@H](C)[C@H](CN(C)S(=O)(=O)c2cn(C)cn2)OCc2ccccc2-c2ccccc2C1=O`, the cytotoxicity call is “inactive”. In the case of `C[C@@H]1CN([C@@H](C)CO)C(=O)CCCn2cc(nn2)CO[C@@H]1CN(C)S(=O)(=O)c1cn(C)cn1` it was “inactive”. Under `C[C@H](CO)N1C[C@H](C)[C@@H](CN(C)C(=O)Nc2cccc3ccccc23)Oc2c(NC(=O)Nc3cccc4ccccc34)cccc2C1=O` stands “inactive”. Take `Cc1ccc2nc(-c3ccco3)[nH]c2c1`: the cytotoxicity call is “inactive”. Take `Cc1ccc(S(=O)(=O)N(C)C[C@@H]2Oc3ccc(NC(=O)C4CC4)cc3C(=O)N([C@@H](C)CO)C[C@@H]2C)cc1`: the cytotoxicity call was “inactive”.

Take `C[C@H]1CN([C@@H](C)CO)C(=O)c2cc(NC(=O)NC3CCCCC3)ccc2O[C@@H]1CN(C)S(=O)(=O)c1cn(C)cn1`: the cytotoxicity call is “inactive”.

With `CC(C)(C)NCC(O)COc1cccc2c1CC(O)C(O)C2` (configuration not stated), the cytotoxicity call was “inactive”. Under `C[C@@H]1CN([C@@H](C)CO)S(=O)(=O)c2ccc(C#CCN(C)C)cc2O[C@H]1CN(C)C` stands “inactive”; under `CN(C)Cc1cn(CC[C@@H]2CC[C@@H](NC(=O)Cc3cccnc3)[C@H](CO)O2)nn1`, “inactive”. In the case of `Cc1noc(C)c1S(=O)(=O)Nc1cccc2c1O[C@@H](CN(C)Cc1ccc(Oc3ccccc3)cc1)[C@@H](C)CN([C@@H](C)CO)C2=O` it was “inactive”. In the case of `COc1ccc2c3c([nH]c2c1)[C@H](CO)N(C[C@]13CCN(CC1)S(=O)(=O)C)C(=O)Nc1ccc(cc1)F` it was “inactive”; in that of `C[C@@H]1CN([C@@H](C)CO)C(=O)c2ccccc2-c2ccccc2CO[C@@H]1CN(C)Cc1cccc(C(F)(F)F)c1`, “inactive”; in that of `C[C@@H]1CN([C@@H](C)CO)S(=O)(=O)c2ccc(C#CCN(C)C)cc2O[C@H]1CN(C)Cc1ccc(F)cc1`, “inactive”.

Consider `Cc1ccc2sc(C)nc2c1`, for which the cytotoxicity call is “inactive”. In the case of `Cc1noc(C)c1NC(=O)N(C)C[C@H]1OCCCC[C@H](C)Oc2ccc(NC(=O)CCC(F)(F)F)cc2C(=O)N([C@@H](C)CO)C[C@H]1C` it was “inactive”; in that of `CC(C)(C)NC(=O)N1CCC(CN)CC1`, “inactive”; in that of `Cc1ccc(S(=O)(=O)N(C)C[C@H]2Oc3c(NC(=O)C4CCOCC4)cccc3C(=O)N([C@H](C)CO)C[C@H]2C)cc1`, “inactive”. As to `Cc1ccc2c(c1)/C(=C/c1ccncc1)c1cc3ccccc3nc1-2`, the cytotoxicity call is “active”. Under `CC(C)(C)N1C[C@H](C(=O)O)CC1=O` stands “inactive”.

In the case of `C[C@H]1CCCCO[C@H](CN(C)CC2CCCCC2)[C@@H](C)CN([C@@H](C)CO)C(=O)c2cc(NS(=O)(=O)c3ccc(F)cc3)ccc2O1`, the cytotoxicity call was “active”. In the case of `COc1cccc(NC(=O)N(C)C[C@H]2Oc3cc(C#Cc4ccncc4)ccc3S(=O)(=O)N([C@H](C)CO)C[C@H]2C)c1` it was “active”; in that of `Cc1noc(C)c1NC(=O)Nc1ccc2c(c1)C(=O)N([C@H](C)CO)C[C@H](C)[C@H](CN(C)S(=O)(=O)c1cccs1)OCCCC[C@@H](C)O2`, “inactive”; in that of `C[C@@H]1CCCCO[C@H](CN(C)CC2CCCCC2)[C@@H](C)CN([C@H](C)CO)C(=O)c2cc(NC(=O)Nc3ccc4c(c3)OCO4)ccc2O1`, “inactive”.

Consider `C[C@H](CO)N1C[C@H](C)[C@H](CN(C)C(=O)NC2CCCCC2)OCCCC[C@H](C)Oc2ccc(NC(=O)NC3CCCCC3)cc2C1=O`, for which the cytotoxicity call was “inactive”. Under `C[C@H](CO)N1C[C@H](C)[C@H](CN(C)Cc2ccc(-c3ccccc3)cc2)Oc2ccc(NC(=O)Nc3ccccc3)cc2C1=O` stands “inactive”. Under `CC(N)O.Cc1cc(CC(C)CC(C)(C)C)n(O)c(=O)c1` (configuration not stated) stands “active”; under `C[C@@H]1CCCCO[C@@H](CN(C)C(=O)Nc2ccc(C(F)(F)F)cc2)[C@H](C)CN([C@H](C)CO)C(=O)c2cc(NC(=O)NC3CCCCC3)ccc2O1`, “active”. Under `C[C@@H]1CCCCO[C@@H](CN(C)Cc2ccc3c(c2)OCO3)[C@H](C)CN([C@@H](C)CO)C(=O)c2cc(NC(=O)Nc3ccc(F)cc3)ccc2O1` stands “inactive”; under `C[C@H]1CN([C@@H](C)CO)C(=O)Cc2cc(NS(=O)(=O)c3ccc(Cl)cc3)ccc2O[C@H]1CN(C)Cc1ccc(Cl)c(Cl)c1`, “active”; under `C[C@H](CO)N1C[C@H](C)[C@@H](CN(C)Cc2ccc(-c3ccccc3)cc2)Oc2ccc(NC(=O)Nc3ccc(C(F)(F)F)cc3)cc2CC1=O`, “active”. For `CNCCC(Oc1ccc(C(F)(F)F)cc1)c1ccccc1.Cl` (configuration not stated), the cytotoxicity call was “active”. In the case of `Cc1ccc(S(=O)(=O)Nc2cccc3c2O[C@@H](CN(C)Cc2ccc(-c4ccccc4)cc2)[C@H](C)CN([C@H](C)CO)C3=O)cc1` it was “inactive”; in that of `[N-]=[N+]=NCc1ccccc1C[C@]1(C(=O)NC[C@@H](O)CO)N=C(c2ccc(OCCCO)cc2)O[C@H]1c1ccccc1`, “inactive”; in that of `COc1ccc(S(=O)(=O)Nc2ccc3c(c2)C(=O)N(C)C[C@@H](OC)[C@H](C)CN(C(=O)NC(C)C)[C@H](C)CO3)cc1`, “inactive”. Under `C[C@@H](NCCC(c1ccccc1)c1ccccc1)c1ccccc1` stands “active”.

The values above are taken from the antibiotic and cytotoxicity screens of Wong et al. (2023).
